The supplement of paper PMC11624193, “Coupling cellular drug-target engagement to downstream pharmacology with CeTEAM” (Nature Communications, 2024)
Structures can show the parent of a compound that is named as a salt. Unmarked numbers belong to inactive results.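 The calls were made as follows: active = log2 fold change beyond 2 SD from the library mean after excluding viability outliers; inactive = within 2 SD.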

These compounds were tested against PARP1 L713F-nLuc biosensor (HCT116) (UniProt P09874) (assay: PARP1 L713F-nLuc/akaLuc ratio relative to DMSO control (biosensor stabilization) (fold change); higher = more PARP1 biosensor stabilization (target engagement / stabilizer), active = hit call of the paper). Conditions: stock concentration (mM; final µM = stock mM x 1): 10; 24 h.
Chain of PARP1 L713F-nLuc biosensor (HCT116) (P09874 whole entry L713F, looked up): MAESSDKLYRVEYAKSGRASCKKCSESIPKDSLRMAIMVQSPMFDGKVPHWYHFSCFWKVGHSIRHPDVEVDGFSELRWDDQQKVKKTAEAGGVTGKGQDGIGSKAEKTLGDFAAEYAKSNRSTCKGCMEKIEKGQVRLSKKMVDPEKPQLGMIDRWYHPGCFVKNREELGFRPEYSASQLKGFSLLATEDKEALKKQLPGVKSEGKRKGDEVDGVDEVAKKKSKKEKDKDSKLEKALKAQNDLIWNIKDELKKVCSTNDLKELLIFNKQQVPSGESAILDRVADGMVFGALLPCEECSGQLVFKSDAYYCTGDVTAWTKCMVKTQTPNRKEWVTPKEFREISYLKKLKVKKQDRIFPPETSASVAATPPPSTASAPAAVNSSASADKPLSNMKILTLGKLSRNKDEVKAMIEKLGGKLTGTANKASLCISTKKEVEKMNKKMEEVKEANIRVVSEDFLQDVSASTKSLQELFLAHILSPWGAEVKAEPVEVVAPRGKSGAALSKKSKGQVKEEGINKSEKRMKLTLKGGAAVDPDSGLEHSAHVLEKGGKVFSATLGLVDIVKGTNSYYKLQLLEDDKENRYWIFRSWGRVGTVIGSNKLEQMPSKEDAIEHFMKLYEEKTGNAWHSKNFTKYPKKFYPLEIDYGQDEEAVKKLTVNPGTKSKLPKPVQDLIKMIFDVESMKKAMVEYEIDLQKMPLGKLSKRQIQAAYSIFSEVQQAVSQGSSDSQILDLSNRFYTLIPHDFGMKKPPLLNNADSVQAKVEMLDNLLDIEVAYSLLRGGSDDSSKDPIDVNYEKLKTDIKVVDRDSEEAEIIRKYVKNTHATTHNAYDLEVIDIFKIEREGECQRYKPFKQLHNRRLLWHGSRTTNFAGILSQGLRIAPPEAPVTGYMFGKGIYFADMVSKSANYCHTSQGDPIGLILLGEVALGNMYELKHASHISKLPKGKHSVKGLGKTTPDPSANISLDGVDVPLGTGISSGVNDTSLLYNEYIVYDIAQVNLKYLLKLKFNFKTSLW

Compound | PARP1 L713F-nLuc/akaLuc ratio
COC(=O)c1ccc2c(c1)[nH]c1ncnc(NCCCN3CCCCC3)c12 | 1.02
COc1cc2c(NC3CCN(C(C)C)CC3)nc(C3CCCCC3)nc2cc1OCCCN1CCCC1 | 0.748
COc1ccccc1C(=O)Nc1cc2c(cc1N1CCCC1)n(C)c(=O)n2C | 0.797
CS(=O)(=O)c1ccc(Oc2cc(F)cc(C#N)c2)c2c1C(O)C(F)C2 (stereo unspecified) | 0.836
CN(C)CCOc1ccc(/C(=C(/CCCl)c2ccccc2)c2ccccc2)cc1 [Toremifene Citrate] | 0.791
CC(CC(=O)C[C@@H](C)[C@H]1CC(=O)[C@@]2(C)C3=C(C(=O)C[C@]12C)[C@@]1(C)CCC(=O)C(C)(C)[C@@H]1C[C@@H]3O)C(=O)O (stereo partly specified) [Ganoderic acid D] | 0.929
C[C@]1(O)C[C@@H](c2nc(-c3ccc4ccc(-c5ccccc5)nc4c3)c3c(N)nccn32)C1 [Linsitinib (OSI-906)] | 0.715
COc1cc([C@@H]2c3cc4c(cc3[C@@H](O[C@@H]3O[C@@H]5CO[C@@H](C)O[C@H]5[C@H](O)[C@H]3O)[C@H]3COC(=O)[C@H]23)OCO4)cc(OC)c1O [Etoposide] | 0.601
Cn1cnc2c(F)c(Nc3ccc(Br)cc3F)c(C(=O)NOCCO)cc21 | 0.546
CCCOc1ccn2c(C(C)=O)cc(-c3cccc(OC)c3)c2c1 | 1.56
CC(CCc1ccccn1)(CCc1ccccn1)C(=O)c1ccccc1 | 1.27
CCS(=O)(=O)N1CCN(c2ccc(Nc3ncc(C(N)=O)c(NC4CC4)n3)cc2)CC1 | 1.99
CC(C)Oc1ccc(-c2c[nH]cc2CN(C)CCN)cc1 | 1.38
NC(=O)c1cccc2cn(-c3ccc([C@@H]4CCCNC4)cc3)nc12 [Niraparib (R-enantiomer)] | 8.24 (active)
CC(C)c1c(C(=O)Nc2ccccc2)c(-c2ccccc2)c(-c2ccc(F)cc2)n1CC[C@@H](O)C[C@@H](O)CC(=O)O [Atorvastatin Calcium] | 0.363
CC(O)c1cc(C(=O)N[C@@H](C)Cn2ccc(-c3ccc(C#N)c(Cl)c3)n2)n[nH]1 (stereo partly specified) [Darolutamide (ODM-201)] | 0.613

Compound | PARP1 L713F-nLuc/akaLuc ratio
c1cc(SSc2ccns2)sn1 | 1.1
N=C(N)NC(=N)NCCc1ccccc1 [Phenformin (hydrochloride)] | 0.696
Cc1cn(CCN2CCN(c3ccccc3-c3cc(C#N)cc(C(=O)NCCCN4CCCC4)c3)CC2)c2ccccc12 | 0.612
CCOc1ccn(-c2ccc(F)cc2)c(=O)c1C(=O)Nc1ccc(Oc2ccnc(N)c2Cl)c(F)c1 | 1
Cc1cc(Nc2cc(CN3CCOCC3)c3nc(C)c(Cc4ccc(Cl)cc4F)n3n2)n[nH]1 [Gandotinib] | 1.75
CN1CCN(c2ccc(C(=O)Nc3ccc([C@@H]4C[C@H]4N)cc3)cc2)CC1 | 0.684
O=C(O)CNC(=O)c1ncc(-c2cccc(Cl)c2)cc1O [Vadadustat] | 1.03
O=C(c1ccc(OCCN2CCCCC2)cc1)c1c(-c2ccc(O)cc2)sc2cc(O)ccc12 [Raloxifene HCl] | 0.932
Nc1ncnc2c1ncn2[C@@H]1O[C@H](C(=O)N2CCN(CC(=O)Nc3cccc4c3CNC4=O)CC2)[C@@H](O)[C@H]1O [EB-47 (dihydrochloride)] | 0.793
NC(=O)c1cccc(-c2cccc(OC(=O)NC3CCCCC3)c2)c1 | 1.05
C=C(c1ccc(C(=O)O)cc1)c1cc2c(cc1C)C(C)(C)CCC2(C)C [Bexarotene] | 0.719
CCOC(=O)CCNc1cc(N2CCc3ccccc3CC2)nc(-c2ccccn2)n1 | 0.586
N#Cc1c(Oc2ccc(F)c(NC(=O)Cc3cccc(C(F)(F)F)c3)c2)ccc2nc(NC(=O)C3CC3)sc12 | 0.538
O=C(O)CCNC(=S)NCCCC[C@H](NS(=O)(=O)c1cccc(F)c1)C(=O)N[C@@H](Cc1c[nH]c2ccccc12)C(=O)NC1CCC1 [SIRT5 inhibitor 1] | 0.907
COc1ccc2c(Oc3ccc4c(C(=O)Nc5ccccc5N)cccc4c3)ccnc2c1 [Chiauranib] | 0.819
